# Assay results taken from PubChem BioAssay (NCI).
# Compounds without any hit were thinned out: in the full panel of roughly 83,000, 20% have a hit.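 Results are percent growth after 48 hours of single-concentration exposure. 100 means growth as in untreated cells, lower positive values show inhibition; negative values down to -100 show cell death.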 Unmarked numbers belong to inactive results. Active and inactive are the calls of the source. Rule for the calls: active = growth percent below 10; inactive = the rest.
# Tests used:
# Assay in all cases: NCI-60 one-dose screen, 48 h (100 = growth as untreated, 0 = no growth, -100 = all killed)
# Conditions in all cases: 10 µM unless noted
# T-47D breast = tested on: T-47D breast
# BT-549 breast = tested on: BT-549 breast
# MDA-MB-435 melanoma = tested on: MDA-MB-435 melanoma
# SW-620 colon = tested on: SW-620 colon
# MCF7 breast = tested on: MCF7 breast
# HCT-116 colon = tested on: HCT-116 colon
# HCC-2998 colon = tested on: HCC-2998 colon
# KM12 colon = tested on: KM12 colon
SMILES,growth (T-47D breast),growth (BT-549 breast),growth (MDA-MB-435 melanoma),growth (SW-620 colon),growth (MCF7 breast),growth (HCT-116 colon),growth (HCC-2998 colon),growth (KM12 colon)
CC(C)(C)NC(=O)C(OC(=O)C1CCc2cc(F)ccc2O1)c1ccccc1Cl (configuration not stated),86.8%,107%,106%,99.7%,97.8%,93.9%,102%,–
CC1C2CCC(C2)C1COCCOCCO (configuration not stated),98.7%,104%,110%,101%,105%,108%,105%,–
COc1ccc2c(c1)N(CCO)C1=C(C(=O)OC1)C2c1cccc(Br)c1 (configuration not stated),72%,15.9%,-51% (active),22.5%,16.1%,–,–,–
C=CCn1c(SCC(=O)Nc2ccc(C(=O)/C=C/c3ccccc3)cc2)nnc1-c1ccc(OC)c(OC)c1,50.6%,59.5%,69.3%,100%,16.5%,-91.7% (active),85.3%,–
Nc1c(C(=O)c2ccc(Br)cc2)sc2nc3c(cc12)CCCC3,101%,89.4%,49.9%,105%,88.4%,98.5%,99.6%,–
COc1ccc(/C(=C\c2ccc3c(c2)OCO3)C(=O)Nc2nc3ccc(F)cc3s2)cc1OC,101%,97.1%,99.8%,104%,94.9%,97.7%,109%,96.3%
CCN(CC)CCC(CNc1ccnc2cc(Cl)ccc12)c1ccc(O)cc1 (configuration not stated),114%,80.5%,60.7%,51.2%,113%,49.5%,88.9%,82%
COc1cc(-c2nc(-c3nc4cc(C(=O)c5ccccc5)ccc4[nH]3)cc3c2[nH]c2ccccc23)cc(OC)c1OC,88.9%,79.7%,96.2%,103%,86.3%,82.6%,104%,84.5%
COc1ccc(/C=C(/C(=O)N2CCN(c3ccccc3)CC2)c2cc(OC)c(OC)c(OC)c2)cc1O,68.4%,8.46% (active),-52.8% (active),24.1%,19%,6.78% (active),28.6%,9.6% (active)
CCCCN(CCCC)CCC(O)c1cc2ccc(C(F)(F)F)cc2c2cc(C(F)(F)F)ccc12 (configuration not stated),52.1%,91.3%,54.2%,40.4%,6.74% (active),30.5%,-34.8% (active),12.9%
Nc1ccc(C(OC(=O)c2cc3ccccc3c(Cc3c(O)c(C(=O)OC(c4ccc(N)cc4)(c4ccc(N)cc4)c4ccc(N)cc4)cc4ccccc34)c2O)(c2ccc(N)cc2)c2ccc(N)cc2)cc1,17.2%,-4.24% (active),6.93% (active),15.9%,9.51% (active),8.88% (active),9.42% (active),5.29% (active)
O=C1CC2(O)CSc3nc(=O)cc(n32)N1 (configuration not stated),104%,107%,100%,112%,96%,106%,120%,102%
COc1cc(C2CC(c3ccc(Cl)cc3)=NN2C=O)ccc1OS(=O)(=O)c1ccc(C)cc1 (configuration not stated),77%,83.2%,90.2%,87.2%,78.9%,81.1%,104%,–
O=C(CN1CCN(c2ccccc2)CC1)N1CCN(c2nnc(-c3ccc(Cl)cc3)c(-c3ccc(Cl)cc3)n2)CC1,36.1%,46.2%,48.2%,68.8%,33%,25%,62.4%,46.1%
CSC1=NC(=Nc2c(C)cccc2C)C2(CCC(C(C)(C)C)CC2)N1c1ccc(Cl)cc1 (configuration not stated),89.9%,81.4%,36.5%,28.6%,43%,22.4%,44.3%,39.9%
CNCc1cccc2c1OCCOCCOCCC(C)S(=O)(=O)c1ccc(cc1)-c1cnc(N)c(n1)C(=O)N2 (configuration not stated),32.8%,43.9%,42.8%,27.6%,37.9%,-2.15% (active),79%,47.5%
COC(=O)c1cc(Cl)cc([N+](=O)[O-])c1O,101%,108%,99.3%,102%,113%,101%,104%,109%

SMILES,growth (T-47D breast),growth (BT-549 breast),growth (MDA-MB-435 melanoma),growth (SW-620 colon),growth (MCF7 breast),growth (HCT-116 colon),growth (HCC-2998 colon),growth (KM12 colon)
Cc1cc2nc3c(=O)[nH]c(=O)nc-3n(CC=O)c2cc1C,100%,113%,92.2%,99.9%,99%,106%,111%,107%
COc1cc(C2CC(c3cccc(Nc4ccnc5cc(Cl)ccc45)c3)=NN2c2ccc(Cl)cc2)cc(OC)c1OC (configuration not stated),30.8%,81.7%,8.15% (active),37.3%,54.8%,53%,87.3%,33.9%
CC(=O)OC1Oc2cc(C)c(C)cc2-c2oc(=O)c(-c3cc4ccccc4oc3=O)cc21 (configuration not stated),91.9%,129%,112%,133%,108%,81.1%,96.2%,103%
COc1ccc(C2CC(c3cccc(Nc4ccnc5cc(Cl)ccc45)c3)=NN2c2ccc(Cl)cc2)cc1 (configuration not stated),40.6%,56.7%,30.6%,30.7%,65%,66.3%,7.59% (active),–
Cc1nc2n[nH]c(N)c2nc1C,101%,118%,107%,108%,94.8%,109%,103%,–
COc1cccc(NC(=O)[C@H](C(C)C)n2c(=O)[nH]c3ccccc3c2=O)c1,91.1%,102%,108%,103%,98.2%,113%,96.3%,104%
N=c1n(Cc2ccccc2)c(N)cc(=O)n1Cc1ccccc1,26.7%,3.02% (active),37.2%,20.7%,23.4%,8.12% (active),67.4%,39.2%
CCCCN(CCCC)CCCN=c1nc2c(c(N)n1-c1ccccc1)c(=S)n(-c1ccccc1)c(=S)n2-c1ccccc1,-62.1% (active),-90.6% (active),-100% (active),-100% (active),-88.1% (active),-25% (active),-91.5% (active),-100% (active)
CC[C@H](Nc1nc(N)nc(N)c1Cl)c1nc2cccc(NCc3ccc(C(=O)NO)cc3)c2c(=O)n1-c1ccccc1,6.8% (active),37.4%,-51.2% (active),19.9%,13%,-63.6% (active),-14.4% (active),-38.3% (active)
N#Cc1c(N)c(C(=O)c2ccc3c(c2)OCCO3)n2c1CCCC2,29.2%,52.9%,-48.8% (active),19.3%,18.1%,18.6%,59.6%,–
NC(=O)Nc1ccc2ncnc(Nc3cccc(O)c3)c2c1,76.6%,108%,101%,99.1%,97.3%,109%,102%,96.1%
CN1CCN(c2ccc(N3Cc4ccccc4OC4=C3C(=O)c3c(O)ccc(O)c3C4=O)cn2)CC1,-32.7% (active),-78.8% (active),0.932% (active),-61.1% (active),-39.2% (active),-80.9% (active),-65.8% (active),-53.2% (active)
COc1ccc(-c2[nH]nc(N)c2-c2cc(OC)c(OC)c(OC)c2)cc1,52.8%,3.37% (active),-69.2% (active),23%,16.3%,6.24% (active),1.36% (active),–
Oc1[nH]c2ccc(Cl)cc2c1/C=c1/ccc2c(c1)N=C(c1ccc(F)cc1)N=2,62.6%,27.8%,-44% (active),19.3%,10.6%,9.48% (active),74%,48.6%
CCN(CC)CCCNc1cccc2c(C)cc(OC)nc12,98.7%,87.4%,115%,102%,84.8%,95.1%,90.2%,100%
COc1cc2cc(C(=O)Nc3ccccc3)c(N)nc2cc1OC,-28% (active),69.9%,-84.2% (active),-68% (active),-88.4% (active),-80.2% (active),-83.4% (active),-52% (active)
